Measurements taken from the supplement of paper PMC6555819.

What follows are sequences tested on PPARg:RXRa DBDmut IVT, anti-RXR (DBD mutation: RXRa K156A/R161A, NR concentration 270 nM, RXRa partner concentration 90 nM) (assay: PBM binding z-score (relative to random genomic background probes); higher = stronger binding; sequences stand for … in GC…GCGATTGACAGCGTAGAATGAAGG).
In short: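 Binding z-scores were set against random background probes. The data came from custom Agilent 4×180K protein-binding microarrays carrying double-stranded probes with 34-nt variable regions, incubated 1 h with ligand-free nuclear receptor dimers. Partner-specific antibodies detected binding, and scanned fluorescence was regression-normalized.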
Sequence AGTATGAGGTTATTAAGATCAGGGAATTGCGGTC has a PBM binding z-score of 0.549.
Sequence TCTTGTAGATCAACAGGAGGTTTAGAAAGATCGA has a PBM binding z-score of 1.64.
With TCGAGTAGGTTAGTCGGGTCATTCAGCCAACATA the PBM binding z-score was 2.57.
In the case of CCTCGGAGGAAAACAGGAGGTCAGAGCTGCCAGA, the PBM binding z-score is reported as -0.518.
CCTACTGGGCCATAGGTCATTGATTCCAATGCTC gave a PBM binding z-score of 3.69.
In the case of CCTAGTTGGACAGGAGGTCACACACCGGATATGA, the PBM binding z-score is reported as 0.493.
CATAGTTGGTCAGGAGGTCACACACCGGATATGA gave a PBM binding z-score of 1.15.
CCTTACGGGTCACGAGGTAATAGCACGACGAGCG was tested, and the PBM binding z-score was 4.44.
Work on TGGAGTAGGTTACCAATGGGGCATTCAGCTTTCT yielded a PBM binding z-score of 4.44.
Work on GCGACTGGGGCAAAGCAGTTTACCATAAGGTTGG yielded a PBM binding z-score of 4.75.
In the case of CCTTACGGGTCACTGACAGGTTATAACATTTGGA, the PBM binding z-score is reported as 3.56.
CTCGAAAGGGCGGTTGAGGTGAGTATACGGATAA showed a PBM binding z-score of -0.112.
In the case of CTCGAAAGGTCGCTTGAGGTGAGTATACGGATAA, the PBM binding z-score is reported as 0.887.
Sequence CCTACTGGGCCAAAAAGGTCGTTGATGCCGATAA has a PBM binding z-score of 3.16.
CCGACAGGGGCAAGGTTACCATAACGCACAGCCA was tested, and the PBM binding z-score was -0.0279.
For CCTAGTTGGTCAGGAGGTCACCCACCGGATATGA, the PBM binding z-score was 0.575.
Sequence GCATATAGGTAATACAAGGTGTAAGTCCGATTGT has a PBM binding z-score of 4.05.
Sequence AACTCTAGGTAACAAGTTCAGTGAAAGAGAGGAC has a PBM binding z-score of 3.33.
For CCTGCTAGGCCATGGTCAGCTAATCTACAGTATG, the PBM binding z-score was 1.36.
With AGTCAAAGTTAATCTAGGTAACGTAAGATATGCT the PBM binding z-score was 2.39.
CATACAGGGTCAGCTAGGTCAGAGTAGGGACGGC showed a PBM binding z-score of 1.85.
In the case of CCTAGCAGGCCAATCTGGGTCAGTCAAGGCTTGA, the PBM binding z-score is reported as 3.27.
In the case of ATATGTAGGTTAAGGGTCATTCATGTTGGTTCGC, the PBM binding z-score is reported as 7.75.
In the case of TTACTAAGGTGAGCTGAGGTCGTTGATCCAACTC, the PBM binding z-score is reported as 2.04.
With CAAACTAGGTCAAGGTCAAAGCCGGTTTGTGCCA the PBM binding z-score was 8.75.
In the case of CCTACTGGTCCAAAAAGGTCATTGATGCCGATAA, the PBM binding z-score is reported as 0.397.
TCATATACGTAAAAGGTGAAAGTCGGTGTGGTAA was tested, and the PBM binding z-score was 2.65.
For ACTAGCAGGCCAAGTTTGGGTTACTCAAACAAAG, the PBM binding z-score was 0.764.
Sequence ATCTCTGGGTAAAGTTCAGTGAAAGATCGATAGA has a PBM binding z-score of 1.98.
CCTGCTAGGTCAATTGTCAGCTAAAGCAGCTCGC gave a PBM binding z-score of 4.15.
With ACTATTAGTTGACTTAGGGCAACCTATACGACGC the PBM binding z-score was 0.195.
Work on CGAACTAGGTCTTCCAGGACAGTGAATACATTGA yielded a PBM binding z-score of 4.68.
Work on CCTTGCGGGTCACTCCAGGTTATAGCATCGGAGT yielded a PBM binding z-score of 4.56.
For CCGAGTAGGCTATGGGGCATTCAGGCAACGGTGA, the PBM binding z-score was 0.771.
Work on CAGCCTAGGTCAGGGCCAGAATAGGAGGAACGTT yielded a PBM binding z-score of 1.51.
For AGTAAAAGTTCATCTAGGTAACGTAAGATATGCT, the PBM binding z-score was 0.423.
Work on CATAAAGGGTCAGCTAGGCCAGAGTAGGGACGGC yielded a PBM binding z-score of 1.58.
Work on CGAACTAGGTCAAGGACACTGAATCTCCGCACGC yielded a PBM binding z-score of 8.19.
With GTACCAAGGTGAATAGGTCGTTTATGAGTAGGCG the PBM binding z-score was 1.82.
AGTCAAAGTTCAGGACGAGGTAACGCAAAGCACG was tested, and the PBM binding z-score was -0.0629.
